Test results published in PubChem BioAssay AID1326 (NMMLSC, 2008).
Among all 190,000 compounds or so, about 130 (0.068%) were called active. Many of the other results were omitted from the sample, so actives are more common in it than they were. A number with no mark means an inactive call. Cut-off read from the data, not from the text of the source: active = inhibition above about 40%; inactive = the rest.

molecular target: ATP-dependent translocase ABCB1 (Homo sapiens) (UniProt P08183); test: ABCB1 efflux pump inhibitors, primary screen, cell-based, multiplex, flow cytometry, ABCG2 counter-screen (AID 1326); settings: CCRF-Adr cells, JC-1 efflux, at 6.6 µM, stronger effect = higher value;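 note: 0% = vehicle and 100% = reference inhibitor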
Sequence (P08183 whole entry, looked up): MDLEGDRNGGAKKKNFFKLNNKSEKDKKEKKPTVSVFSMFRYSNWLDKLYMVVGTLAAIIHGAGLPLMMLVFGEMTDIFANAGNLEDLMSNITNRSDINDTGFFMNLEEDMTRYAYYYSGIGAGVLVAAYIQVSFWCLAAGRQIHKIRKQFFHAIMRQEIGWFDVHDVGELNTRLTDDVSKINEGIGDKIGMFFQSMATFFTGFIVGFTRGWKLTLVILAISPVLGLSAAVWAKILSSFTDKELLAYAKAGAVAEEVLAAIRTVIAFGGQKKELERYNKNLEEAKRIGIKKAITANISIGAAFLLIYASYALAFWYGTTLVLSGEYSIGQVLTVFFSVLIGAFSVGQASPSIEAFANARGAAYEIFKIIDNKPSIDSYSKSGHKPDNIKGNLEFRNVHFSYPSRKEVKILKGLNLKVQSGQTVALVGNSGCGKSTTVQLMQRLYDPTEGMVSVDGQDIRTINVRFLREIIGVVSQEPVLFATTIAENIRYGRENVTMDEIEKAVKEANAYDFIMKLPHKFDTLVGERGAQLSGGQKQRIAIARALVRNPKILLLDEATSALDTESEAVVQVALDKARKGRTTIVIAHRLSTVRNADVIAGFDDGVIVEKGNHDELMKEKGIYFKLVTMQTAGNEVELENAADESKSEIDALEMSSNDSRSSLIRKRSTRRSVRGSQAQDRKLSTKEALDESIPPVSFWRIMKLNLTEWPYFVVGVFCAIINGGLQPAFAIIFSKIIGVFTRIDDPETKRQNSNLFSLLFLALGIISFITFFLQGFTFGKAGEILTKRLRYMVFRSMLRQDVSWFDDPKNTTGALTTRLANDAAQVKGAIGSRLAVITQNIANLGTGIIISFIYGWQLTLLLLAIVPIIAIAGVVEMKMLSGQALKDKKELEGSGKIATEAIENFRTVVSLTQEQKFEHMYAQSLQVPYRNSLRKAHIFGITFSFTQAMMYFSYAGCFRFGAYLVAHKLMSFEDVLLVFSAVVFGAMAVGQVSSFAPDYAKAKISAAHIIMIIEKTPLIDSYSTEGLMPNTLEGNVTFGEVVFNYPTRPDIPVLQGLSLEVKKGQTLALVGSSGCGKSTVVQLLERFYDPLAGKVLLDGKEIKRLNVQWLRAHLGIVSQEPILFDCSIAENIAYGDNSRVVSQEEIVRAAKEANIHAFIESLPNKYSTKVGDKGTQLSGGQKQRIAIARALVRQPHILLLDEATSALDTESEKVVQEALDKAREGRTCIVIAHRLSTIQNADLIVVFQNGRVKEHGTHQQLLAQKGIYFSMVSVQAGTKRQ

| SMILES | inhibition |
| --- | --- |
| CCN1/C(=C\c2ccc3ccccc3[n+]2CC)Sc2cc(C)ccc21 | 19.6% |
| Cc1cccc2cc(CN(Cc3ccc4c(c3)OCO4)Cc3nnnn3C3CCCC3)c(=O)[nH]c12 | 7.85% |
| CCOC(=O)c1ccc(NC(=S)Nc2cc(C)cc(C)n2)cc1 | 1.25% |
| O=C(C1CC1)N1N=C2CCCCC2C1(O)C(F)(F)F (stereo not given) | 0.21% |
| COc1cc(NC(=S)NCc2ccc(S(N)(=O)=O)cc2)cc(OC)c1 | -0.49% |
| CN(C)C(=O)N1CCNCC1 | -0.13% |
| COc1ccc(C(=O)COC(=O)c2nn(C)c(=O)c3ccccc23)c(OC)c1 | 0.19% |
| CCC(c1nnnn1C1CCCC1)N(Cc1cccs1)Cc1cc2cccc(C)c2[nH]c1=O (stereo not given) | 6.67% |
| COc1ccc(Cl)cc1NC(=O)[C@@H]1CCCN1C(=O)c1cccs1 | 1.1% |
| Cc1nnsc1C(=O)Nc1cccc(Cl)c1C | 0.41% |
| Cc1ccc(CNC(=O)CCNS(=O)(=O)c2ccc(Br)s2)cc1 | -0.56% |
| CCCc1cc(=O)[nH]c(SCc2cc(=O)oc3c(C)c(C)ccc23)n1 | -1.22% |
| O=C(COC(=O)c1ccccc1C(=O)N1CCN(c2ccccc2)CC1)NCc1ccccc1 | 1.33% |
| COc1cccc(OC)c1C(=O)OCC(=O)/C(C#N)=C(\C)N | 0.08% |
| CC(=O)Cc1nsc(NC(=O)c2ccc(Cl)cc2Cl)n1 | -0.31% |
| CCC(C(=O)Nc1ccc(C(C)C)cc1)c1ccccc1 (stereo not given) | 0.19% |
| COCCn1c(C)cc(C(=O)CSc2nc3ccccc3c(=O)n2C(C)COC)c1C (stereo not given) | 2.97% |
| CC(C)CN1CCNC(=O)C1CC(=O)N(C)CC1CCOCC1 (stereo not given) | 0.15% |
| COc1ccc(-n2nnnc2SCC(=O)NCc2cccs2)cc1 | 2.4% |
| CCOC(=O)C1=C(C)NC(=S)NC1c1cccs1 (stereo not given) | -0.3% |
| COc1cc(CNC2CCCC2)c(Br)cc1OCc1ccccc1 | 0.98% |
| CS(=O)(=O)c1ccc2nc(NC(=O)c3ccc(Cl)nc3)sc2c1 | 0.4% |
| CC(C)NC(=O)c1ccc(Cl)cc1Cl | -0.21% |
| OC1CSc2nc3ccccc3n2C1 (stereo not given) | -0.99% |
| CN(C)c1nc(N)nc(Cn2nnc(-c3ccc(C(F)(F)F)cc3)n2)n1 | -0.39% |
| Cc1ccccc1NC(=O)c1nn(-c2ccc(F)c(F)c2)ccc1=O | 0.58% |
| Cc1cc(C)cc(C(=O)NC(=S)Nc2ccc3[nH]c(=O)[nH]c3c2)c1 | -0.17% |
| CC(C)(C)n1ncc2c(=O)n(Cc3ccc(Cl)cc3)cnc21 | 0.59% |

| SMILES | inhibition |
| --- | --- |
| NS(=O)(=O)c1ccc(NC(=O)/C=C/c2ccccc2Cl)cc1 | 0.51% |
| C=CCn1c(SCC(=O)c2ccc(Br)cc2)nnc1C(C)NC(=O)Cc1ccc(OC)cc1 (stereo not given) | 1.19% |
| N#Cc1c(NC(=O)C2CCCO2)sc2c1CCCCC2 (stereo not given) | 1.4% |
| C=C(C)c1cccc(C(C)(C)NC(=O)NCCN(CC)CC)c1 | 0.61% |
| Cc1cc(C)cc(NC(=O)N2CCCCCCC2)c1 | 2.76% |
| O=C(N/N=C/c1ccc([N+](=O)[O-])o1)c1cccc(S(=O)(=O)N2CCOCC2)c1 | 1.78% |
| Cc1sc2nc(COC(=O)C(NC(=O)c3ccc(Cl)cc3Cl)C(C)C)[nH]c(=O)c2c1C (stereo not given) | -0.58% |
| Cc1ccc2nc(-c3cccnc3)c(NC3CCCC3)n2c1 | 1.9% |
| O=C(Cc1c[nH]c2ccccc12)N/N=C/c1cccc(F)c1 | -0.1% |
| COc1ccccc1N1CCN(/N=C\C(Br)=C\c2ccccc2)CC1 | 0.81% |
| CN(C)c1ccc(Nc2c3c4c(cccc4n(C)c2=O)C(=O)c2ccccc2-3)cc1 | 13.5% |
| CSc1ncccc1C(=O)N1CCCC(CCC(=O)NCc2ccccc2F)C1 (stereo not given) | -0.56% |
| NNc1nc2c(Cl)cccc2s1 | -1.62% |
| N#Cc1ccccc1NC(=O)c1cccc(COc2ccc(Cl)cc2Cl)c1 | -0.17% |
| CC(CNC(=O)c1ccc(N)cc1)NC(=O)c1ccc(N)cc1 (stereo not given) | -0.82% |
| Cc1ccc(Nc2c(F)c(F)c(F)c(F)c2C(=O)O)c(C)c1 | -0.24% |
| Cc1c(CCOC(=O)CC23CC4CC(CC(C)(C4)C2)C3)sc[n+]1Cc1ccc([N+](=O)[O-])cc1 | 53.8% (active) |
| CN(c1ccccc1)S(=O)(=O)c1cc(C(=O)OCC(=O)N2CCN(C(=O)c3ccco3)CC2)ccc1Cl | 0.19% |
| CC(C)/C=N/NC(=O)c1cc(Br)ccc1O | 0.05% |
| CCCCC(=O)Nc1ccc(C(=O)Nc2cc(C(F)(F)F)ccc2Cl)cc1 | -0.36% |
| COc1ccc(C2OCC3(CO2)SC(=O)NC3=O)cc1OC (stereo not given) | -0.28% |
| Nc1ccc(Cl)c(S(=O)(=O)Nc2ccccc2Cl)c1 | 0.19% |
| Cc1ccc(-n2c(SCC(=O)Nc3ncc(Cl)cc3Cl)nc3ccccc32)cc1 | 56.9% (active) |
| CS(=O)(=O)N1CCC(C(=O)N2CCN(c3ccccc3)CC2)CC1 | 0.86% |
| COc1cccc(C(O)Cc2nc3ccccc3n2C)c1OC (stereo not given) | -0.47% |
| CC(C)(C)OC(=O)N1CCC(NC(=O)c2[nH]cnc2C(=O)N[C@@H](Cc2ccccc2)C(=O)OCc2ccccc2)CC1 | 15.7% |
| O=C(CN1CCCCCC1)NCCN1C(=O)S/C(=C\c2ccccc2Cl)C1=O | 0.67% |
